A selection: hits, their analogues and other compounds. The true share with any hit is near 3%.
TRb-SRC2 inh: disrupts binding of human TR beta to SRC2. AID 1469. TRbeta-SRC2 peptide binding, fluorescence polarization; receptor liganded with 1 µM T3. 0.065% of 280,000 active. Potency, µM (titrated, usually from 106 µM), usual class: inhibitors. P10828; also: nearly all actives have a fitted effect of over 50% in size
Target sequence (P10828 whole entry, looked up): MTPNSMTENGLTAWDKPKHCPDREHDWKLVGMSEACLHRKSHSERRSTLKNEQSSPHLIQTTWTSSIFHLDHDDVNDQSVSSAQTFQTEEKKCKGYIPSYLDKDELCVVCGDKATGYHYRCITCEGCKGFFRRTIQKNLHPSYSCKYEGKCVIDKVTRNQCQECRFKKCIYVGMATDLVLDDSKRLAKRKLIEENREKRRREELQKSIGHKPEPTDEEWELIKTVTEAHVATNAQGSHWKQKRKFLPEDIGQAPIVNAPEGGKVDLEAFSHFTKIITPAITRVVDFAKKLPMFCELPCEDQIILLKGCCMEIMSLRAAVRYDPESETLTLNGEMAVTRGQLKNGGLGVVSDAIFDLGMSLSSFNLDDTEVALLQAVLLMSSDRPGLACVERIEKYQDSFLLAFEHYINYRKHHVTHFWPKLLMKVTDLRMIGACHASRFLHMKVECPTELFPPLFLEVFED
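Each compound concentration gave % activity, normalized to unbound and bound Texas Red SRC2 controls, from polarization read after 5 hr ambient incubation with T3-loaded human TRb LBD.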
Tau fluor counter: counter-screen for tau fibril formation inhibitors | tau K18 P301L Alexa594 fluorescence, heparin fibrillization | Potency, µM (titrated, usually from 57.7 µM) | 0.93% of 280,000 active | AID 1463; also: nearly all actives have a fitted effect of over 55% in size
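Human tau K18 P301L (15 uM unlabeled, 0.24 uM Alexa 594-labeled) in 100 mM sodium acetate pH 7 with 20 uM heparin, 6 hr at 37 C. ThT 30 uM added, 1 hr ambient; Alexa 594 FP and total fluorescence read at 555/632 nm.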
TR SRC2 fluor cs: Texas Red fluorescence interference in TRb-SRC2 counter-screen; 0.29% of 280,000 active; AID 1479; TRb/SRC2 Texas Red total fluorescence interference; Potency, µM (top dose mostly 106 µM); active = well fitted curve in either direction with a large enough effect; inconclusive = small, poorly fitted or top-dose-only effect
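Human TRβ ligand-binding domain (0.6 uM) and Texas Red SRC2 peptide (20 nM) in Tris buffer with 1 uM T3 and 5% DMSO were incubated with pinned compound for 5 hr at ambient temperature. Total fluorescence was computed as S + 2P (555/632 nm).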
Tau fibril FP: tau fibrillization inhibition (FP); P10636; K18 P301L tau heparin fibrillization, Alexa594 FP, 6 h; Potency, µM (titrated, usually from 57.7 µM), hits mostly inhibitors; 0.39% of 280,000 active; AID 1468; also: nearly all actives have a fitted effect of over 55% in size
Target sequence (P10636 561-689 P618L limits assumed): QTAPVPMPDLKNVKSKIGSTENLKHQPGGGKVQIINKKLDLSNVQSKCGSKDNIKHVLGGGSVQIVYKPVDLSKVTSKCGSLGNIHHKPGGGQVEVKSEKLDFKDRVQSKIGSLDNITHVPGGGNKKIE
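Human tau K18 […] P301L fragment, 15 uM unlabeled plus 0.24 uM Alexa 594-labeled tau (final), with compound and 20 uM heparin in 100 mM sodium acetate pH 7; 6 hr at 37 C, then Alexa 594 FP read.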
Tau ThT inhib: blocks human tau fibril formation measured by thioflavin T; P10636; recombinant tau K18 P301L, heparin-induced fibrillization, ThT fluorescence; Potency, µM (titrated, usually from 57.4 µM), usual class: inhibitors; 2.1% of 270,000 active; AID 1460; also: nearly all actives have a fitted effect of over 55% in size
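Heparin-induced (20 uM) aggregation of recombinant human K18 P301L tau, 15 uM unlabeled with 0.24 uM labeled, pH 7 acetate buffer, 6 hr at 37 C with compound. Fibrils quantified by 30 uM ThT fluorescence after 1 hr ambient incubation.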
Tau fibril TEM: Blocks tau fibril formation, electron microscopy; fibril grade (0 = clumped fibrils, 4 = only tiny pieces) (concentration not given with the values); 70% of 45 active; AID 1719; shares compounds with Tau ThT inhib; recombinant tau K18 P301L fibrillization, TEM grading; active compounds read high;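 active = compounds whose electron micrographs showed tau fibrils broken into shorter filaments or fragments, graded high on fibril breakup; inconclusive = micrographs gave an unclear fibril picture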
tau fibril sed: tau fibrillization inhibition by sedimentation; inhibition, % at 100 µM; shares compounds with Tau ThT inhib; recombinant tau K18 P301L (four-repeat tau fragment), sedimentation SDS-PAGE densitometry; 50% of 110 active; AID 1720; in the data active = inhibition above about 40%; inconclusive = no clear call, values can overlap the other calls; inactive = below about 18%
Each line names hits and unclear results; the compound was inactive in the other large screens (follow-up assays come after a bar, where shown); [ ] = another dose, or the depositor's remark. Unless noted, calls follow the shape of the dose curve; as a rule, active = well fitted curve in the direction sought with a large enough effect; inconclusive = small, poorly fitted or top-dose-only effect, or another doubt; inactive = no such curve, though single readings can be large; an effect the other way counts as inactive or inconclusive.

Cc1ccc(NC(=O)N2CCN(c3ccccn3)CC2)cc1	Tau ThT inhib inconclusive | tau fibril sed inactive
CCOC(=O)c1nn(-c2ccc(OC)cc2)c(=O)c2c(N)scc12	Tau fluor counter inconclusive, Tau fibril FP inconclusive, Tau ThT inhib 8.9µM | Tau fibril TEM 2 | tau fibril sed 66
O=S(=O)(c1ccc2nc(-c3ccco3)c(-c3ccco3)nc2c1)N1CCOCC1	Tau fluor counter 4µM[quencher], TR SRC2 fluor cs 6.3µM[quencher], Tau fibril FP 8.9µM, Tau ThT inhib 4µM | Tau fibril TEM 2 | tau fibril sed 58
COC(=O)c1c(NC(=O)CCCOc2ccc(C(C)(C)C)cc2)sc2c1C(C(=O)OC)CC2 (stereo not given)	Tau fluor counter inconclusive, Tau fibril FP inconclusive, Tau ThT inhib 8.9µM | Tau fibril TEM inactive | tau fibril sed inconclusive
CN(C(=S)Nc1cccnc1)c1ccc(O)cc1	TRb-SRC2 inh 35µM, Tau fluor counter inconclusive, Tau fibril FP 3.2µM, Tau ThT inhib 2µM | Tau fibril TEM 2 | tau fibril sed 51
CCOC(=O)C1=C(c2ccccc2)N=c2s/c(=C\c3cccc(O)c3)c(=O)n2C1c1cccs1 (stereo not given)	Tau fluor counter inconclusive, Tau fibril FP 13µM, Tau ThT inhib inconclusive
CC(C)CCC[C@@H](C)[C@H]1CC[C@H]2[C@@H]3CC=C4CC(O)CC[C@]4(C)[C@H]3CC[C@]12C (stereo not given in full)	none (no result: Tau fluor counter, Tau fibril FP, Tau ThT inhib)
CCN(c1ccccc1)S(=O)(=O)c1nnc(NC(=O)C(C)(C)C)s1	Tau fibril FP inconclusive, Tau ThT inhib inconclusive | tau fibril sed inactive
O=C(NCCCO)Nc1ccc2nc(-c3ccco3)c(-c3ccco3)nc2c1	Tau fluor counter 7.1µM[quencher], TR SRC2 fluor cs 14µM[quencher], Tau fibril FP inconclusive, Tau ThT inhib inconclusive | Tau fibril TEM 4.5 | tau fibril sed 74
O=C(Nc1nc2ccc(S(=O)(=O)N3CCCC3)cc2s1)c1ccc(F)cc1	none | tau fibril sed inactive
Cc1ccc(NC(=O)CN2C(=O)C(c3ccccc3)=NC2(C)C)cc1C	none
c1ccc2c(c1)ccc1ccccc12	none (no result: Tau fluor counter, Tau fibril FP, Tau ThT inhib)
Oc1ccc(-c2csc(Nc3ncccn3)n2)cc1O	Tau fluor counter inconclusive, Tau ThT inhib 11.2µM
CCOC(=O)c1nn(-c2ccc(C)c(C)c2)c(=O)c2c(N)scc12	none | tau fibril sed inconclusive
CCOC(=O)c1nn(-c2ccc(Cl)c(Cl)c2)c(=O)c2c(N)scc12	none (no result: TRb-SRC2 inh, Tau fluor counter, TR SRC2 fluor cs, Tau fibril FP, Tau ThT inhib) | tau fibril sed inactive
COc1cccc(-c2ccc3c(N)c(C(=O)c4ccc(Br)cc4)sc3n2)c1	Tau fluor counter 2.51µM[quencher], Tau fibril FP inconclusive, Tau ThT inhib 4.47µM
Nc1ccc(-c2ccc3ccccc3n2)cc1	Tau fluor counter inconclusive, Tau ThT inhib inconclusive | tau fibril sed inactive
O=C(c1cc(F)cc(F)c1)N1CCC(c2nc(-c3ccc(S(=O)(=O)N4CCCC4)cc3)no2)CC1	none
O=C1CSC(=S)N1Cc1cccnc1	TRb-SRC2 inh inconclusive, TR SRC2 fluor cs inconclusive, Tau ThT inhib 32µM
Fc1ccc2c(c1)-c1nc(-c3ccccc3)cc(-c3ccccc3)c1CO2	Tau fibril FP inconclusive
COc1ccc2[nH]c(=O)c(CNc3ccccc3OC)cc2c1	Tau fluor counter inconclusive, Tau fibril FP 10µM, Tau ThT inhib 7.9µM | Tau fibril TEM inconclusive | tau fibril sed 61
O=C(/C=C/c1ccccc1)c1ccccc1	Tau ThT inhib inconclusive
CCOC(=O)c1nn(-c2cccc(C(F)(F)F)c2)c(=O)c2c(N)scc12	none (no result: TRb-SRC2 inh, Tau fluor counter, TR SRC2 fluor cs, Tau fibril FP, Tau ThT inhib) | tau fibril sed 41
N#Cc1ccc(NC(=O)Nc2cccc(C#N)c2)cc1	Tau fluor counter inconclusive, Tau fibril FP inconclusive, Tau ThT inhib inconclusive
Cc1ccc(Cn2c(SCc3ccc(C(=O)O)cc3)nc3cccnc32)cc1	none
C/C(CCN1CCCc2nc(C)c(C)cc21)=N\OC[C@@H](C)[C@H](OCc1ccccc1)C(C)C	none
CCOC(=O)c1sc2nc3c(SCC(=O)O)cc(C(=O)c4ccccc4O)cn3c(=O)c2c1C	Tau ThT inhib inconclusive
Cc1ccccc1N1C(S)=C(C#N)C(=O)NC1c1ccco1 (stereo not given)	Tau fibril FP inconclusive, Tau ThT inhib 25.1µM
COc1ccc(Br)cc1C1Sc2ccccc2NC2=C1C(=O)c1ccccc12 (stereo not given)	Tau fluor counter inconclusive, Tau ThT inhib inconclusive
CCOc1ccc(/C=C2\SC(=S)N(N3C(=O)C4CC4C3=O)C2=O)cc1 (stereo not given)	Tau ThT inhib inconclusive
Cc1ccc(NCc2cc3cc4c(cc3n(CC(=O)Nc3ccc(C)cc3)c2=O)OCCO4)cc1	Tau fluor counter inconclusive | tau fibril sed inactive
COc1ccc(CNC(=O)Cn2nc(C)n3cccc3c2=O)cc1	Tau fibril FP inconclusive | tau fibril sed inactive
CCOC(=O)N1CCN(C(=O)Nc2sc3nc4n(c(=O)c3c2C)CCC(C)CC4)CC1 (stereo not given)	Tau ThT inhib inconclusive

Bioassay records as filed in PubChem BioAssay.
